According to PubChem BioAssay AID1159580 (chemical genetic matrix, 2015):
About 2,000 (36%) of roughly 5,500 compounds were called active. Inconclusive results (about 18%) are left out. Rule as the data show it: active = normalized growth mostly below about 0.91 (no sharp cut-off); inconclusive = no clear call, values can overlap the other calls; inactive = mostly above about 0.92. This is one part of the list.

Assay: chemical genetic growth profiling, strain panel (AID 1159580);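 also: tested at 20 µM; growth read once vehicle control cultures reached saturation at 30 °C; 1 = growth at the plate median or of vehicle wells; lower values mean less growth of the strain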
Details: S. cerevisiae deletion strains, growth OD

Measured: normalized growth

O=[N+]([O-])c1cccc2cn[nH]c12
inactive: locus YAL021C, strain ccr4, active compounds read low 1.01 | locus YAL026C, strain drs2, active compounds read low 1 | locus YAL030W, strain snc1, active compounds read low 1 | locus YAL040C, strain CLN3, active compounds read low 0.985 | locus YBL061C, strain skt5, active compounds read low 0.996 | locus YBR009C, strain hhf1, active compounds read low 1 | locus YBR023C, strain chs3, active compounds read low 0.991 | locus YBR171W, strain sec66, active compounds read low 0.981 | locus YBR231C, strain swc5, active compounds read low 0.982 | locus YBR279W, strain paf1, active compounds read low 1 | locus YCL011C, strain gbp2, active compounds read low 0.983 | locus YCL016C, strain dcc1, active compounds read low 0.989 | locus YCL061C, strain MRC1 (second series), active compounds read low 1 | locus YCL061C, strain MRC1, active compounds read low 0.997 | locus YCL069W, strain vba3, active compounds read low 0.986 | locus YCR088W, strain abp1, active compounds read low 0.98 | locus YDL005C, strain med2, active compounds read low 0.997 | locus YDL040C, strain nat1, active compounds read low 1 | locus YDR001C, strain nth1, active compounds read low 0.99 | locus YDR069C, strain doa4, active compounds read low 0.982 | locus YDR137W, strain rgp1, active compounds read low 0.996 | locus YDR159W, strain sac3, active compounds read low 0.991 | locus YDR195W, strain ref2 1.02 | locus YDR297W, strain sur2, active compounds read low 0.988 | locus YDR334W, strain swr1, active compounds read low 0.997 | locus YDR335W, strain msn5, active compounds read low 0.986 | locus YDR363W, strain ESC2, active compounds read low 1.01 | locus YDR392W, strain spt3, active compounds read low 1.02 | locus YEL003W, strain gim4, active compounds read low 1 | locus YEL037C, strain rad23, active compounds read low 1 | locus YEL061C, strain CIN8 (second series), active compounds read low 0.979 | locus YER002W, strain NOP16, active compounds read low 0.987 | locus YER015W, strain faa2, active compounds read low 0.994 | locus YER016W, strain bim1, active compounds read low 1 | locus YER111C, strain swi4, active compounds read low 0.989 | locus YER155C, strain BEM2 (second series), active compounds read low 1.01 | locus YFR010W, strain ubp6, active compounds read low 0.988 | locus YGL167C, strain pmr1, active compounds read low 0.998 | locus YGL173C, strain kem1, active compounds read low 1.01 | locus YGL227W, strain vid30, active compounds read low 1.01 | locus YGL240W, strain doc1, active compounds read low 1.01 | locus YGL253W, strain hxk2, active compounds read low 0.99 | locus YGR229C, strain SMI1, active compounds read low 0.999 | locus YHR013C, strain ard1, active compounds read low 1.05 | locus YHR027C, strain rpn1, active compounds read low 0.994 | locus YHR030C, strain SLT2, active compounds read low 1.03 | locus YHR079C, strain IRE1, active compounds read low 1.03 | locus YHR142W, strain chs7, active compounds read low 0.995 | locus YJL092W, strain hpr5, active compounds read low 0.989 | locus YJL095W, strain BCK1 (second series), active compounds read low 1 | locus YJL095W, strain BCK1, active compounds read low 1.03 | locus YJL115W, strain asf1, active compounds read low 0.984 | locus YJL129C, strain trk1, active compounds read low 1 | locus YJL154C, strain vps35, active compounds read low 0.981 | locus YJL164C, strain tpk1, active compounds read low 0.988 | locus YJL166W, strain qcr8, active compounds read low 0.992 | locus YJL187C, strain SWE1, active compounds read low 0.999 | locus YJR066W, strain TOR1, active compounds read low 0.947 | locus YJR075W, strain HOC1, active compounds read low 1.01 | locus YKL160W, strain elf1, active compounds read low 0.958 | locus YKR026C, strain gcn3, active compounds read low 1 | locus YKR091W, strain srl3, active compounds read low 0.988 | locus YLL001W, strain dnm1, active compounds read low 0.999 | locus YLL026W, active compounds read low 0.98 | locus YLL041C, strain sdh2, active compounds read low 0.985 | locus YLR027C, strain aat2, active compounds read low 1 | locus YLR113W, strain HOG1, active compounds read low 1 | locus YLR221C, strain rsa3, active compounds read low 0.995 | locus YLR258W, strain gsy2, active compounds read low 0.983 | locus YLR262C, strain YPT6 (second series), active compounds read low 1.01 | locus YLR320W, strain mms22, active compounds read low 1 | locus YLR342W, strain FKS1, active compounds read low 1.01 | locus YLR357W, strain rsc2, active compounds read low 0.993 | locus YLR370C, strain arc18, active compounds read low 0.994 | locus YLR384C, strain iki3, active compounds read low 0.996 | locus YML120C, strain ndi1, active compounds read low 0.991 | locus YMR058W, strain fet3, active compounds read low 0.982 | locus YMR125W, strain sto1, active compounds read low 0.967 | locus YMR129W, active compounds read low 0.993 | locus YMR205C, strain PFK2, active compounds read low 0.991 | locus YMR231W, strain pep5, active compounds read low 1 | locus YNL071W, strain lat1, active compounds read low 1.01 | locus YNL128W, strain TEP1, active compounds read low 0.998 | locus YNL175C, strain NOP13, active compounds read low 0.999 | locus YNL183C, strain NPR1, active compounds read low 0.951 | locus YNL197C, strain WHI3, active compounds read low 0.992 | locus YNL209W, strain ssb2, active compounds read low 0.972 | locus YNL224C, strain SQS1, active compounds read low 1 | locus YNL248C, strain rpa49, active compounds read low 0.965 | locus YNL322C, strain KRE1 (second series), active compounds read low 0.993 | locus YNR049C, strain mso1, active compounds read low 1 | locus YOR001W, strain rrp6, active compounds read low 1 | locus YOR070C, strain gyp1, active compounds read low 0.992 | locus YOR080W, strain dia2, active compounds read low 1.01 | locus YOR083W, strain WHI5 (second series), active compounds read low 1 | locus YOR083W, strain WHI5, active compounds read low 0.965 | locus YOR106W, strain vam3, active compounds read low 0.981 | locus YOR231W, strain MKK1, active compounds read low 1.01 | locus YOR265W, strain rbl2, active compounds read low 0.996 | locus YOR270C, strain vph1, active compounds read low 0.992 | locus YOR290C, strain snf2, active compounds read low 0.986 | locus YPL051W, strain arl3, active compounds read low 0.972 | locus YPL078C, strain atp4, active compounds read low 0.995 | locus YPL106C, strain sse1, active compounds read low 0.957 | locus YPL240C, strain hsp82, active compounds read low 0.992 | locus YPL256C, strain CLN2, active compounds read low 0.997
